From PubChem BioAssay AID493083 (Broad Institute, 2011)
Among all 2,400 compounds or so, about 95 (4%) were called active. Another 3% or so got no clear call; they are omitted.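 Rule for the calls: active = compounds lowering signal whose fitted AC50 is at most ten times the top tested dose; inconclusive = flat fit with moderate inhibition, or poor curve fit; inactive = the rest.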 The list is a sample of the results. Potency and affinity values are given separately.

Test: decrease of heat-induced HSF-1 GFP reporter, dose response, NIH3T3 R4 cells, GFP/RFP, cherry-pick, set 3 (AID 493083);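 note: 0% = neutral control wells and -100% = didemnin B positive control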
Details: NIH3T3 R4 HSF-1 GFP reporter, heat shock, 48 h; series mostly up to 19.5 µM; activity change, negative = inhibition: at the top concentration

Activity change, negative = inhibition, inactive:
CCC(C(=O)OCC(=O)Nc1cc(Cl)ccc1Cl)c1ccccc1 (stereo not drawn) -0.627%
Cc1cc(Nc2cccc(Cl)c2)nc(-c2ccccc2O)n1 2.12%
O=C(O)c1cccc(Nc2ccnc(Nc3cccc(C(=O)O)c3)n2)c1 -5.94%
CC(=O)NC(=S)Nc1cccc(S(=O)(=O)NC2=NCCC2)c1 -1.24%
Cn1c(=O)c2ncn(CC(=O)Nc3ccc4c5c(cccc35)CC4)c2n(C)c1=O 29.5%
COc1ccc(OCCN2C(=O)c3ccccc3C2=O)cc1 -7.76%
CCN(CC)C(=O)CN1C(=O)/C(=C/c2ccccc2)SC1=S 6.39%
CC(C)N1CCC(N2CCN(C3CCCC3)CC2CCO)CC1 (stereo not drawn) -0.505%
CCCC(C)NS(=O)(=O)c1ccccc1 (stereo not drawn) -1.47%
CC(CCc1ccccc1)NC(=O)CCNS(=O)(=O)c1ccccc1 (stereo not drawn) 1.85%
Cc1ccc(-c2nnn(CC(=O)N(Cc3cccs3)C(C(=O)NC3CCCC3)c3ccncc3)n2)cc1 (stereo not drawn) 20.9%
CCCN(CCC)S(=O)(=O)c1ccc(NC(=O)c2cc(C(=O)OC)cc([N+](=O)[O-])c2)cc1 8.28%
NC(=O)CC(NC(=O)Cc1ccc(Cl)cc1)c1ccc(NC2CCCCCC2)c([N+](=O)[O-])c1 (stereo not drawn) -4.13%
Cc1cc(C)cc(SCc2noc(C(=O)NCc3ccccc3)c2C(=O)NCc2ccccc2)c1 -2.26%
O=[N+]([O-])c1ccccc1CCc1cnc(Cl)s1 -12.9%
O=C(CNC(=O)C1CCCCC1)NC1=NCCS1 -0.457%
CC(C)(C)N1[C@@H](CC(=O)O)c2cc(C(F)(F)F)ccc2S1(=O)=O 1.39%
Cc1cc(C)n(-c2ccc(NC(=O)C3CCCCN3C(=O)c3ccoc3C)cc2)n1 (stereo not drawn) 7.41%
COc1ccc(C(C)NC(=S)NC2CCCCC2)cc1OC (stereo not drawn) 3.12%
COc1ccc(C(C(=O)NC2CCCCC2)N(C(=O)CCl)c2cccc(Cl)c2)cc1 (stereo not drawn) 122%
O=C1N=C(N2CCCC2)S/C1=C\C=C\c1ccccc1 7.74%
Cc1nn2c(CN(C(=O)CN3CCOCC3)c3ccccc3)nnc2c2ccccc12 -1.66%
O=C(CCCCn1c(=O)[nH]c2ccsc2c1=O)NCc1cccnc1 0.446%
CCCC(=O)Nc1cccc(NC(=O)c2cccc([N+](=O)[O-])c2C)c1 8.31%
Cc1cccc(NC(=O)c2sc(-c3ccccc3)nc2-c2ccc([N+](=O)[O-])cc2)c1 1.84%
CCOC(=O)/C(C#N)=C/c1cc(C)n(-c2ccccc2)c1C 23.8%
CCCCNC(=O)C(c1ccc(OCC(=O)OC)c(C(=O)OC)c1)N(CCc1c[nH]c2ccccc12)C(=O)CCCCCN1C(=O)NC(c2ccc(-c3ccccc3)cc2)C(C(=O)OCc2ccccc2)=C1C (stereo not drawn) -3.99%
CC1=C(C(=O)Nc2ccccc2)C(c2cc(CN3CCOCC3)cs2)C2=C(CCCC2=O)N1 (stereo not drawn) -6.96%
COC(=O)C1(Cc2ccccc2)NC(c2ccccc2C)C2C(=O)N(c3ccc4c(c3)OCO4)C(=O)C21 (stereo not drawn) 1.42%
CCN(C(=O)COC(=O)/C=C/c1ccccc1)C1CCCCC1 -5.04%
Cc1cccc(N(Cc2ccccc2)C(=O)CCl)c1 30.1%
CC(C)(C)C(CN1CCCC1)OC(=O)c1ccccc1 (stereo not drawn) -1.59%
COc1ccc(OC)c(N=C2SCCCN2C(=O)c2ccc(N3C(=O)CCC3=O)cc2)c1 -7.4%
CCOc1ccc(CCNC(=O)c2nn(C)c3c2CS(=O)(=O)c2ccccc2-3)cc1 16.6%
Cc1cc(C)c2cc(CN(CCN(C)C)C(=O)Nc3ccccc3Cl)c(=O)[nH]c2c1 5.03%
Cc1ccc(C(=O)N2CCCC(Nc3ccc(F)cc3)C2)cc1C (stereo not drawn) 0.822%
Cc1ccc(-n2ncc3c(NCc4ccc5c(c4)OCO5)ncnc32)c(C)c1 26.2%
Nc1ccccc1SCC(=O)Nc1ccc2c(c1)OCCO2 -0.379%
CC(=O)c1ccc(NC(=O)c2cnn3ccccc23)cc1 5.6%
Cc1cc(/C([O-])=C(/C(=S)Nc2ccccc2)[n+]2ccccc2)c(C)n1-c1ccccc1 5.95%
NC(=O)COC(=O)c1cc(=O)[nH]c2ccccc12 -4.28%
COc1ccc(NC(=O)CN(C)CC(=O)Nc2ccc3c(c2)CCC3)cc1 -2.35%
CCO[C@@H]1OC(C(=O)NCc2ccccc2)=C[C@H](c2ccc3c(c2)OCO3)[C@H]1CCCO -7.04%
CC[n+]1c(/C=C/c2cc([N+](=O)[O-])ccc2O)ccc2ccccc21 14.5%
COc1ccc(N2CCN(S(=O)(=O)c3cc4c(cc3C)N(C(C)=O)CCO4)CC2)cc1 10.3%
COc1ccc(NC(=O)CCN2CCN(S(=O)(=O)c3ccc(OC)cc3)CC2)cc1 13.3%
Cc1cc(NC(=O)C2C3C(=O)N(Cc4ccc(Cl)cc4)C(C(=O)NC(C)(C)C)C34C=CC2(C)O4)no1 (stereo not drawn) -4.82%
COc1cc(OC)c(NC(=O)CN(C)S(=O)(=O)c2ccc3[nH]c(=O)oc3c2)cc1Cl -1.32%
O=C(CCl)NC(Cc1ccccc1)c1ccccc1 (stereo not drawn) 4.64%
O=C(CCl)Nc1ccccc1C(=O)c1ccccc1 1.46%
O=C1C2CCCN2c2ccc(S(=O)(=O)N3CCOCC3)cc2N1Cc1cccc(C(F)(F)F)c1 (stereo not drawn) 2.71%
O=C(CSc1nnc(CNC(=O)c2cccs2)o1)NCc1ccc(F)cc1 -4.17%
COCCNC(=O)CSC1=N/C(=C/c2ccc(Cl)c(Cl)c2)C(=O)N1c1ccccc1F 34.4%
CC(C)Sc1nc(SCC(=O)NCc2ccco2)c2c3c(sc2n1)COC(C)(C)C3 17.8%
CCOC(=O)N1CCN(C(=S)Nc2ccc(C)cc2C)CC1 -2.21%
CC1CCCN(S(=O)(=O)c2ccc(Br)s2)C1 (stereo not drawn) 1.88%
Cc1ccc(Cl)cc1NC(=O)C1COc2ccccc2O1 (stereo not drawn) -0.666%
CN(C)c1ccc(/C=N/NC(=O)C2COc3ccccc3O2)o1 (stereo not drawn) 7.29%
O=S(=O)(Cc1cc(Oc2ccccc2)nc(-c2ccccc2)n1)c1ccccc1 23.5%
O=C(O)C(=O)Nc1ccc(NC(=O)C(c2ccccc2)c2ccccc2)cc1 -4.7%
CCCS(=O)(=O)N1CCc2cc(OC)c(OC)cc2C1 -3.49%
Nc1ncnc2nc(N3CCN(C(=O)c4ccccc4)CC3)[nH]c12 -1.58%
O=C(CSC(=S)N1CCOCC1)Nc1nc(-c2ccccc2)c(-c2ccccc2)o1 -2.41%
Nc1nc(Cl)nc2c1ncn2C1CC(O)C(CO)O1 (stereo not drawn) 1.43%
CN1CCN(S(=O)(=O)c2cccc(C(=O)NCCC3=CCCCC3)c2)CC1 -0.832%
COc1ccc(N2CCN(c3ccc(NC(=O)NN)cc3)CC2)cc1 9.66%
Cc1cc(NC(=O)c2ccc3nc(C)sc3c2)no1 -6.84%
COc1ccccc1N1CCN(C(=S)Nc2ccc(F)cc2)CC1 -0.471%
O=c1[nH]cc(S(=O)(=O)c2ccccc2)[nH]1 -5.55%
CC1CCN(CC(=O)NC2CCCCC2)CC1 -2.37%
CCS(=O)(=O)N1CCN(C(=O)c2ccccc2)CC1 0.578%
Cc1ccc2c(c1)c(C)c(C)n2CC(O)Cn1nnc2ccccc21 (stereo not drawn) 0.602%
O=S1(=O)N[C@H](c2ccccc2)C[C@H](c2ccc(C(F)(F)F)cc2)O1 1.91%
CC(C)[C@H](NC(=O)Cc1ccccc1)C(=O)OCc1cc(=O)n2c(n1)sc1ccccc12 0.187%
Cc1ccc(CN2CCN(Cc3cccc(OCCO)c3)CC2CCO)o1 (stereo not drawn) -1.47%
Fc1ccc(-n2cc(CNCCc3ccccn3)c(-c3ccccc3Cl)n2)cc1 6.94%
Cc1ccc(-c2nn(-c3ccccc3)cc2CN(C)C(=O)CCC(=O)O)cc1C 4.16%
CN=c1scc(-c2cccs2)n1/N=C/c1ccccc1O 21.7%
CN=c1scc(-c2ccccc2F)n1/N=C/c1ccc[nH]1 30.7%
CN(C)S(=O)(=O)c1ccc(-c2csnn2)s1 0.103%
CCn1c(C(C#N)/C(=N\S(=O)(=O)c2cccs2)c2ccccc2)nc2ccccc21 (stereo not drawn) -6.65%
Cc1ccc(S(=O)(=O)N2CCC(C(=O)N[C@@H](Cc3ccccc3)C(=O)O)CC2)cc1 0.492%
CCN1C(=O)c2ccccc2S(=O)c2ccc(C(=O)NCc3ccc(OC)cc3)cc21 (stereo not drawn) -1.83%
Cc1ccc(C(=O)Nc2cc3ccccc3oc2=O)cc1 -1.68%
Cc1nc2ccc(NC(=O)N3CCSCC3)cc2s1 -4.41%
COC(=O)c1cc(S(=O)(=O)NCc2ccc(F)cc2)cn1C -1.23%
COc1ccc(CNC(=O)CCCNC(=O)c2ccc(Cl)cc2)cc1OC -2.5%
C=CCOc1ccccc1CN(C(=O)CCl)c1ccc2c(c1)OCO2 6.58%
